# Reference: publication PMC5540273 (PLoS ONE, 2017)
# Columns and labels:
# Settings in all cases: concentration: 1 μM, replicates: in singlicate; n = 1
# TAK1 = system: T1, TAK1
# T1 construct: gene MAP3K7
# TAOK1 = system: TAOK1
# TAOK2 = system: TAOK2
# TAOK3 = system: TAOK3
# TBK1 = system: TBK1
# TEC = system: TEC
# TESK1 = system: TESK1
# TGFBR1 = system: TGFBR1
# TGFBR2 = system: TGFBR2
# TIE1 = system: TIE1
# 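Further: KINOMEscan kinase panel screen.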
SMILES,%Inh (TAK1) [%],%Inh (TAOK1) [%],%Inh (TAOK2) [%],%Inh (TAOK3) [%],%Inh (TBK1) [%],%Inh (TEC) [%],%Inh (TESK1) [%],%Inh (TGFBR1) [%],%Inh (TGFBR2) [%],%Inh (TIE1) [%]
CCc1nc(-c2cccc(C)c2)c(-c2ccncc2)s1,0,0,14,0,35,0,0,0,13,0
CCn1c(-c2ccoc2)nc2cnccc21 [SB-733887],91.4,0,0,0,12,16,29,0,0,0
Cl.NS(=O)(=O)c1cccc(Nc2cc(-c3ccc(F)cc3)n[nH]2)c1 [GW824645],0,0,36,13,35,0,6,23,1,0
O=C(Nc1n[nH]c2nc(-c3ccccc3)c(Br)cc12)C1CC1 [SB-708998],0,9,0,16,4,0,7,0,6,14
